According to PubChem BioAssay:
The source made the active and inactive calls.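 The calls were made as follows, unless noted: active = fluorescence slope higher than the sample average by over 3 SD (cut at about -0.22 in these data, passing the limit was not always enough); inactive = the rest.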

How the values were obtained:
[1] = inhibitors of TNFa-induced NFkB p65 translocation, primary screen, imaging, HUVEC, MLSMR starter and 10KST1 sets (AID 438;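 active = inhibition above 20% together with a positive visual image hit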;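 also: compound added about 3h40 before a 20 min TNFalpha stimulation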;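 as to inhibition: signal is the nuclear over cytoplasmic p65 intensity ratio per well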); details: HUVEC TNFa-induced p65 nuclear translocation; cell count: measured here: nuclei count (cytotoxicity indicator), at 2.08 µM; inhibition: at 2 µM, stronger effect = higher value, 0% TNFa-plus-vehicle, 100% no-TNFa wells
[2] = reduction of polyQ htt aggregates in cells – imaging, exon1htt(103Q)mCFP cells, high-content imaging, primary screen (AID 483;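 active = visual image review flags a hit and inhibition of aggregation exceeds 20%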;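 also: compound exposure lasted 3 days before fixation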;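 as to nuclei count: percent of the per-plate median nuclei count of sample wells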); details: exon1htt(103Q)mCFP cell line, aggregate imaging, at 2 µM; inhibition of aggregation: stronger effect = higher value; nuclei count: measured here: cell count, toxicity
[3] = endothelial E-selectin expression blockers – imaging, HUVEC, immunofluorescence, MLSMR starter and 10KST1 sets, primary screen (AID 487;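 active = visually confirmed hit in the image check and inhibition above 20%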;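 as to inhibition: signal is fraction of cell area covered by stained E-selectin grains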;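 as to nuclei count: 100% = median nuclei count of all wells on the same plate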); details: HUVEC TNFalpha-induced E-selectin immunofluorescence imaging, at 2 µM; inhibition: stronger effect = higher value; nuclei count: measured here: cell number, toxicity
[4] = target: Voltage-gated potassium channel subunit beta-2 (Rattus norvegicus) (UniProt P62483); experiment: inhibitors of rat Kvbeta2 reductase activity – biochemical, NADPH fluorescence, primary screen (AID 622); details: recombinant KvBeta, 4-cyanobenzaldehyde reduction, at 10 µM, stronger effect = higher value;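 also: slope of raw intensity against log time taken from 70 to 1610 s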
[5] = target: Voltage-gated potassium channel subunit beta-2 (Rattus norvegicus) (UniProt P62483); experiment: enhancers of rat Kvbeta2 NADPH turnover – biochemical, NADPH fluorescence, primary screen (AID 623;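 active = NADPH fluorescence slope more negative than the mean of all samples by about 3 SD, 99.7% confidence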;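 also: fluorescence intensity change per second fitted from 20 to 320 s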); details: Recombinant KvBeta, NADPH fluorescence decrease slope, 10 min; at 10 µM; stronger effect = lower value
[6] = target: Alpha-2C adrenergic receptor (Homo sapiens) (UniProt P18825); experiment: compounds altering alpha2C-coupled GIRK flux – cell-based, HEK293 alpha2C/GIRK1/2, thallium flux, primary screen (AID 624;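 active = fluorescence slope after compound addition differing from the mean of all screened samples at 99.7% confidence, in either direction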;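 also: slope of fluorescence ratio to pre-addition baseline per second over 15 to 24 s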); details: thallium flux BTC fluorescence, at 10 µM, actives lie on both sides
[7] = blockers of RIG-like receptor reporter activation – cell-based, Sendai virus stimulus, luciferase, 10K MLSCN set, TLR/RLR signaling modifier project, primary screen (AID 602276;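 active = inhibition at or above 50% at 10 µM; inactive = inhibition below 50%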;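 also: firefly luciferase from ISG56 promoter only with Renilla not read in this screen; 0% = Sendai virus plus DMSO and 100% = medium plus DMSO without virus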); details: HEK293 RL24 IRF3 luciferase reporter, at 10 µM, stronger effect = higher value
[8] = TLR3 IRF3 reporter activation blockers – cell-based, poly I:C stimulus, luciferase, 10K MLSCN set, primary screen (AID 602277;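 active = inhibition of the reporter signal at or above 50%; inactive = inhibition below 50%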); details: HEK293-TLR3 RL24 IRF3 luciferase reporter, at 10 µM, stronger effect = higher value

Chain of Voltage-gated potassium channel subunit beta-2 (Rattus norvegicus) (P62483 whole entry, looked up): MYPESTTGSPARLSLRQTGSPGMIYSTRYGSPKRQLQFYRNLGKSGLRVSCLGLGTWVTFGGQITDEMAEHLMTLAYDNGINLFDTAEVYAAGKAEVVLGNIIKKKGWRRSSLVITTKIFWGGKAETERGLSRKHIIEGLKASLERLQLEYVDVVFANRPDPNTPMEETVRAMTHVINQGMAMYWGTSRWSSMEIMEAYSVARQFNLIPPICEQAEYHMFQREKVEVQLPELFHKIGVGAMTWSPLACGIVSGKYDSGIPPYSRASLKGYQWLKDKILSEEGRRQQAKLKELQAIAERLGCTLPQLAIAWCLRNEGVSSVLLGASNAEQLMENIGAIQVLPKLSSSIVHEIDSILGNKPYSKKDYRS
Chain of Alpha-2C adrenergic receptor (Homo sapiens) (P18825 whole entry, looked up): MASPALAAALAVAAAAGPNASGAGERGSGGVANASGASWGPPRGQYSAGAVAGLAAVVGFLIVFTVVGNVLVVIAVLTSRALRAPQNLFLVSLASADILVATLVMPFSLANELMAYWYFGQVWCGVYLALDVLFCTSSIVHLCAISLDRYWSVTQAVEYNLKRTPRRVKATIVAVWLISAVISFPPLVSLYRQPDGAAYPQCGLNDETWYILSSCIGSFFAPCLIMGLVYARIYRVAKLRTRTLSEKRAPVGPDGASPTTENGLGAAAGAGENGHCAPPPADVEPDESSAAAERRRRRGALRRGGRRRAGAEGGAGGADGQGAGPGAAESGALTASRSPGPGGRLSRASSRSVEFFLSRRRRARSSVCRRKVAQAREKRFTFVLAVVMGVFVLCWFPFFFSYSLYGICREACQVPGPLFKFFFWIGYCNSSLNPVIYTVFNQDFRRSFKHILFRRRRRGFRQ

Compound | cell count [1] | inhibition [1] | inhibition of aggregation [2] | nuclei count [2] | inhibition [3] | nuclei count [3] | fluorescence slope [4] | NADPH fluorescence slope [5] | slope [6] | inhibition [7] | inhibition [8]
Cc1cc(C)cc(NC(=O)CCNS(=O)(=O)c2ccc3c(c2)oc(=O)n3C)c1 | 755 | -14.1% (inactive) | -14.6% (inactive) | 120% | -79.9% (inactive) | 100% | -0.601 (inactive) | -3.2e-05 (inactive) | 0.00584 (inactive) | 20.7% (inactive) | 22.7% (inactive)
C/C(N)=C(/C#N)C(=O)COC(=O)c1cc(C)n(-c2ccc(F)cc2)c1C | 717 | 10.2% (inactive) | 2.4% (inactive) | 116% | -93.8% (inactive) | 146% | -0.487 (inactive) | 1.6e-05 (inactive) | 0.00428 (inactive) | 15.2% (inactive) | -211% (inactive)
COC(=O)c1cn(NC(=O)c2cccnc2)c(=O)c2ccccc12 | 364 | 2.5% (inactive) | -32.8% (inactive) | 112% | 29.8% (inactive) | 115% | -0.538 (inactive) | -6.1e-05 (inactive) | 0.00509 (inactive) | 10.1% (inactive) | 18.9% (inactive)
CC(CCc1ccccc1)NC(=O)CSc1nc(N)cc(N)n1 (stereo not drawn) | 253 | -6% (inactive) | -23.7% (inactive) | 10.8% | -41.5% (inactive) | 99.2% | -0.483 (inactive) | -4.4e-05 (inactive) | 0.00545 (inactive) | 8.76% (inactive) | 10.6% (inactive)
COc1ccccc1NC1=NC(c2ccc(Cl)cc2)N=C(N)N1 (stereo not drawn) | 395 | 5.2% (inactive) | -17.1% (inactive) | 35.1% | -308% (inactive) | 124% | -0.299 (inactive) | -4.5e-05 (inactive) | 0.0046 (inactive) | 29.3% (inactive) | 49.9% (inactive)
O=C(c1ccccc1Cl)N1CCc2ccccc2C1 | 645 | -4.9% (inactive) | 17.3% (inactive) | 97.3% | -68.8% (inactive) | 112% | -0.478 (inactive) | -0.000194 (inactive) | 0.00482 (inactive) | -6.82% (inactive) | -17% (inactive)
COc1ccc(C(=O)N2CCN(C3CCC(c4ccccc4)CC3)CC2)cc1OC (stereo not drawn) | 420 | -1.3% (inactive) | 20.2% (inactive) | 88.1% | 43.2% (inactive) | 83.9% | -0.436 (inactive) | -5.4e-05 (inactive) | 0.00292 (inactive) | 7.44% (inactive) | 17.6% (inactive)
COCCCNC(=O)Cn1cc2c(n1)CCC(C)C2 (stereo not drawn) | 767 | -6.1% (inactive) | -6% (inactive) | 104% | -27.6% (inactive) | 121% | -0.652 (inactive) | 2.7e-06 (inactive) | 0.00615 (inactive) | 4.22% (inactive) | 12.1% (inactive)
c1ccc(CCn2nnnc2CN2CCN(C3CCCC3)CC2)cc1 | 290 | -15.4% (inactive) | -9.3% (inactive) | 112% | -40.7% (inactive) | 118% | -0.604 (inactive) | -4.3e-05 (inactive) | 0.0058 (inactive) | -0.279% (inactive) | 20.4% (inactive)
COC1CCCCC1Nc1cccc(SC)c1 (stereo not drawn) | 411 | 0.6% (inactive) | -6.7% (inactive) | 90.9% | -65.5% (inactive) | 120% | -0.414 (inactive) | -2.4e-05 (inactive) | 0.0037 (inactive) | 12.1% (inactive) | 19.8% (inactive)
Oc1cc(NCc2cccnc2)ccc1-c1nc2ccccc2o1 | 378 | 6.8% (inactive) | -7.8% (inactive) | 119% | -28.5% (inactive) | 123% | -0.46 (inactive) | 8.7e-06 (inactive) | 0.00562 (inactive) | -31.3% (inactive) | -152% (inactive)
CCn1c(=N)n(CC(O)c2ccco2)c2ccccc21 (stereo not drawn) | 321 | -8.1% (inactive) | -20.7% (inactive) | 87.8% | -33% (inactive) | 110% | -0.358 (inactive) | -5.8e-05 (inactive) | 0.00623 (inactive) | 10.3% (inactive) | 24.1% (inactive)
CCn1cc(C(=O)NC2CCc3ccccc32)c(=O)c2ccc(C)nc21 (stereo not drawn) | 727 | -2.2% (inactive) | -0.4% (inactive) | 100% | -37% (inactive) | 110% | -0.559 (inactive) | 2.4e-05 (inactive) | 0.00594 (inactive) | 7.46% (inactive) | 13.4% (inactive)
COc1ccccc1N1CCN(Cc2nc(N)nc(Nc3ccc(C)c(Cl)c3)n2)CC1 | 467 | -1.9% (inactive) | 17.2% (inactive) | 97.1% | -5.6% (inactive) | 100% | -0.501 (inactive) | 1e-05 (inactive) | 0.00625 (inactive) | 11.5% (inactive) | 29.6% (inactive)
CCCC(c1nnnn1Cc1ccc(OC)cc1)N1CCN(c2ccccc2OC)CC1 (stereo not drawn) | 257 | 12.3% (inactive) | -3.4% (inactive) | 101% | -14.7% (inactive) | 82.7% | -0.433 (inactive) | -0.000141 (inactive) | 0.00492 (inactive) | 10.6% (inactive) | 23.6% (inactive)
O=C(COC(=O)C1CC2C=CC1C2)Nc1ccc2c(c1)OC(F)(F)O2 (stereo not drawn) | 434 | 9.3% (inactive) | 13.3% (inactive) | 89.2% | 11.1% (inactive) | 91.8% | -0.437 (inactive) | -6.4e-05 (inactive) | 0.00772 (inactive) | 15.9% (inactive) | 20.1% (inactive)
CCCOc1ccccc1C1CC(=O)Nc2cc3c(cc21)OCCO3 (stereo not drawn) | 647 | 4.9% (inactive) | 6.6% (inactive) | 39.3% | 29.7% (inactive) | 97.2% | -0.628 (inactive) | -2e-05 (inactive) | 0.00236 (inactive) | -3.13% (inactive) | 78% (active)
c1ccc2c(c1)sc1nnnn12 | 375 | -2.1% (inactive) | -24.6% (inactive) | 112% | -109% (inactive) | 115% | -0.555 (inactive) | -7.2e-05 (inactive) | 0.00357 (inactive) | 18% (inactive) | 27.2% (inactive)
C=CCn1c(SCC2=C(C(=O)OCC)C(C)NC(=O)N2)nnc1C1CCCCC1 (stereo not drawn) | 468 | 6% (inactive) | 4.5% (inactive) | 113% | -85.9% (inactive) | 121% | -0.469 (inactive) | 5.7e-05 (inactive) | 0.00672 (inactive) | 14.6% (inactive) | 27.1% (inactive)
Cc1ccc2c(c1)NC(=O)C(CC(=O)NC1CCCCC1C)O2 (stereo not drawn) | 611 | 2% (inactive) | 22% (inactive) | 86.3% | 21.5% (inactive) | 114% | -0.51 (inactive) | -4.1e-05 (inactive) | 0.00567 (inactive) | 9.73% (inactive) | 1.78% (inactive)
O=C(CSc1nc2c(c(=O)n1-c1ccc(F)cc1)SCC2)NCC1CCCO1 (stereo not drawn) | 256 | 9.8% (inactive) | 16.7% (inactive) | 94.5% | -8.7% (inactive) | 78.2% | -0.462 (inactive) | -5.5e-05 (inactive) | 0.00463 (inactive) | 17.7% (inactive) | 19.7% (inactive)
C(=N/n1c2ccccc2c2ccccc21)/c1ccco1 | 360 | -2% (inactive) | -20.7% (inactive) | 102% | 2.6% (inactive) | 109% | -0.417 (inactive) | -0.000138 (inactive) | 0.00632 (inactive) | 12% (inactive) | 29.6% (inactive)
CC(=O)NC(CCS(C)(=O)=O)C(=O)Nc1cccc(C)c1 (stereo not drawn) | 600 | 8.7% (inactive) | 2.5% (inactive) | 110% | 21.6% (inactive) | 95.7% | -0.579 (inactive) | 1.1e-05 (inactive) | 0.00598 (inactive) | -14.8% (inactive) | -1.13% (inactive)
CCN(CC)c1ccc(NC(=O)CN2C(=O)CC(C)(C)S(=O)(=O)c3ccccc32)c(C)c1 | 879 | 5.8% (inactive) | 30.2% (inactive) | 60.8% | -63.3% (inactive) | 125% | -0.465 (inactive) | -2.5e-05 (inactive) | 0.00659 (inactive) | 10.9% (inactive) | -2.32% (inactive)
CCC(c1nnnn1Cc1ccco1)N(CCc1ccccc1)Cc1cc2cccc(C)c2[nH]c1=O (stereo not drawn) | 788 | -8.4% (inactive) | -2.2% (inactive) | 86.2% | -19.1% (inactive) | 110% | -0.396 (inactive) | -1.9e-05 (inactive) | 0.00487 (inactive) | 25.2% (inactive) | 31.5% (inactive)
CCSCCNC(=O)c1cc(-n2cnnc2)ccc1Cl | 685 | 1.3% (inactive) | -2.3% (inactive) | 97.1% | 24.9% (inactive) | 89.9% | -0.633 (inactive) | -9.8e-06 (inactive) | 0.0037 (inactive) | 16.3% (inactive) | 20.3% (inactive)
CCCN1C2CCCC1CC(NC(=O)c1ccccc1F)C2 (stereo not drawn) | 461 | 6% (inactive) | -1.6% (inactive) | 115% | 14.8% (inactive) | 101% | -0.515 (inactive) | -4.7e-05 (inactive) | 0.00485 (inactive) | 10.6% (inactive) | 17.7% (inactive)
CCOC(=O)c1[nH]c(CSc2nnc(-c3ccncc3)n2CCOC)c(C(=O)OCC)c1C | 368 | 1.1% (inactive) | -5.7% (inactive) | 107% | -89.1% (inactive) | 127% | -0.486 (inactive) | 1.9e-05 (inactive) | 0.00635 (inactive) | 8.8% (inactive) | 11.1% (inactive)
